# Measurements: the supplement of paper PMC10849652
# About 7,900 targets were measured; listed, in parts, are those with a hit and a random draw of the rest. About 0.6% of all pairs of compound and target were hits. Unmarked numbers belong to inactive results.
# Compound: CC(C)(O)CC(=O)NCCn1ccc2ncnc(Nc3ccc(Oc4cccc(C(F)(F)F)c4)c(Cl)c3)c21
# Experiment: log2 fold change, soluble protein after heating vs DMSO (PISA); higher = thermal stabilisation; K562 cells, 10 uM, 30 min; active = over 0.2 and 3.5 SD of the protein, either way, in both replicates (recomputed)
# Procedure, shortened: (§1)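 Quantification of soluble protein used TMTpro 16plex LC-MS/MS, with channel sums equalised. Samples were the supernatant after 21,000xg for 90 min of pooled aliquots from K562 cells (2×10^6 cells/mL) treated with 10 μM compound for 30 min, heated for 3 min over 48°C-58°C, and extracted in PBS with 0.5% NP-40 at 4°C. Values, from duplicates, describe thermal stability against control samples on a log2 fold-change scale.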
# Sequence of UniProt O94979 (O94979 whole entry, looked up): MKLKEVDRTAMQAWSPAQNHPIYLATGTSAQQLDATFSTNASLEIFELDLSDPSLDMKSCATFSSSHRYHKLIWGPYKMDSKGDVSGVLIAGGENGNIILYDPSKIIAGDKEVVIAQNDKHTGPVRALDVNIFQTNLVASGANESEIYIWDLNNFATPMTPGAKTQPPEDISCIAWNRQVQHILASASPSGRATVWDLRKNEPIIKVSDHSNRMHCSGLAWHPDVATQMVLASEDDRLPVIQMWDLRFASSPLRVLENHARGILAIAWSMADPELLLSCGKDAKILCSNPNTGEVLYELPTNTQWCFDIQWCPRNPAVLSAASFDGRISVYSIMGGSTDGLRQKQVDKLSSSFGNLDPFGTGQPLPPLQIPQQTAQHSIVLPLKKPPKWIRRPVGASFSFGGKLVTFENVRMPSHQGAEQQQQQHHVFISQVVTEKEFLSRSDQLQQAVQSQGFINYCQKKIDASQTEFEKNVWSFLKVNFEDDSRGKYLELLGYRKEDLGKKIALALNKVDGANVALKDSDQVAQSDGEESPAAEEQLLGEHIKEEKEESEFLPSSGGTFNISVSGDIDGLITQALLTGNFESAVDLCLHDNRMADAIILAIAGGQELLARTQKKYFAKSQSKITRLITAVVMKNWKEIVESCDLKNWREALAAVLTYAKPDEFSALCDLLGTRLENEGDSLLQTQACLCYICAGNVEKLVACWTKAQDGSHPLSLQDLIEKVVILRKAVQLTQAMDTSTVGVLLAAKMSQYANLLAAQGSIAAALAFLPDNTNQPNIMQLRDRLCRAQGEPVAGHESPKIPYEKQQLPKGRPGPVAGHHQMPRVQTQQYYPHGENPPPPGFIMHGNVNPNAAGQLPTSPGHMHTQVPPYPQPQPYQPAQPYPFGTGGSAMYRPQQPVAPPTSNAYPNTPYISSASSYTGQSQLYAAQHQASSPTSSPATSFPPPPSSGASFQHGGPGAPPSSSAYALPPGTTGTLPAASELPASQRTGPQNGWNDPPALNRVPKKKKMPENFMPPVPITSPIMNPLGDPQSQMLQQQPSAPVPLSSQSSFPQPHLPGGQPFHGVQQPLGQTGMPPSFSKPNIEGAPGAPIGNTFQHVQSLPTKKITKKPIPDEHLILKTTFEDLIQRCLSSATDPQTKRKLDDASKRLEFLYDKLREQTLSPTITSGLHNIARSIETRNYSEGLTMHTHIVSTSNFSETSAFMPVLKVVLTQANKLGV
# Sequence of UniProt P58004 (P58004 whole entry, looked up): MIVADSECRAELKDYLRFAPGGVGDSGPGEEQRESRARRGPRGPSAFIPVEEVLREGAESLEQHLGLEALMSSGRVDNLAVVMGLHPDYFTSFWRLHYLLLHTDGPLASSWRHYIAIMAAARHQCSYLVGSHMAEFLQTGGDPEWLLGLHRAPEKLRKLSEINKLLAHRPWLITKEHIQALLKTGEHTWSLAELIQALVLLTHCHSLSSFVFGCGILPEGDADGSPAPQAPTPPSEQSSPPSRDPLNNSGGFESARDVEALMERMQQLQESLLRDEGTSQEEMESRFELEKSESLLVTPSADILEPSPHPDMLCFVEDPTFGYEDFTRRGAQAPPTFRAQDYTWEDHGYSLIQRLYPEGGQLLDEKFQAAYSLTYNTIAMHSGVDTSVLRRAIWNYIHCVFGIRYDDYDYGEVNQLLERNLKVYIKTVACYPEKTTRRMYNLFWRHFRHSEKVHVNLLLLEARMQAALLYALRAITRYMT
# Sequence of UniProt Q86TU7 (Q86TU7 whole entry, looked up): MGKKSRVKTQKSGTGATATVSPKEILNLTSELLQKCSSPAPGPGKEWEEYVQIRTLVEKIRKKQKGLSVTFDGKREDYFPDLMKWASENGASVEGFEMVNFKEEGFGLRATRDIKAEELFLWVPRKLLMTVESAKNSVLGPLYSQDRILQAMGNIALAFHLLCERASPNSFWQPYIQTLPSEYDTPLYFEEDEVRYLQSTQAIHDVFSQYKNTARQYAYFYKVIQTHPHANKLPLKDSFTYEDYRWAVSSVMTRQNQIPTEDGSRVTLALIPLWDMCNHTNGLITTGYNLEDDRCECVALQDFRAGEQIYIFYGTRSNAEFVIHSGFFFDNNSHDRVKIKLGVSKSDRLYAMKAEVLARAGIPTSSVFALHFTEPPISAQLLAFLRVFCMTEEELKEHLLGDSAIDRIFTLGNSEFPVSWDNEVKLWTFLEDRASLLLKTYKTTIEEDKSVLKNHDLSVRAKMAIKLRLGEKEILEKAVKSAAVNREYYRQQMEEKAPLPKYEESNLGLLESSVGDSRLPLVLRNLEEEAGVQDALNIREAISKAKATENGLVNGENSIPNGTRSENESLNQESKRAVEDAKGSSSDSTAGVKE
# Sequence of UniProt Q04864 (Q04864 whole entry, looked up): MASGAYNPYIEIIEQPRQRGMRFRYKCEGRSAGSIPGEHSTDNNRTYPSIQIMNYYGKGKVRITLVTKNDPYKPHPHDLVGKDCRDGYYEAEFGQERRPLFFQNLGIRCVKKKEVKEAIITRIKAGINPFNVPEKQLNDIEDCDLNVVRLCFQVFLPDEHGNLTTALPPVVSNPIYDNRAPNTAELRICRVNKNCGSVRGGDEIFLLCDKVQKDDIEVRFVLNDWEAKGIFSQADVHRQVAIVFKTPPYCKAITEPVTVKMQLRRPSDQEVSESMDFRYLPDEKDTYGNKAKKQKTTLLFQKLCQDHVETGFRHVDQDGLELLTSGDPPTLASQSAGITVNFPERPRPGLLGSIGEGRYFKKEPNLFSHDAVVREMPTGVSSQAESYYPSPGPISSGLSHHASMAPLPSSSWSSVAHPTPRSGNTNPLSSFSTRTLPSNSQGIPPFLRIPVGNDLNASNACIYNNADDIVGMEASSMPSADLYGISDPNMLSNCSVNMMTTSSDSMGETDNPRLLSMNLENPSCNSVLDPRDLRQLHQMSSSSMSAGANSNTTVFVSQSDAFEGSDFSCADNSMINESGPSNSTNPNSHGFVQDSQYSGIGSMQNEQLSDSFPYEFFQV
# Sequence of UniProt O75116 (O75116 whole entry, looked up): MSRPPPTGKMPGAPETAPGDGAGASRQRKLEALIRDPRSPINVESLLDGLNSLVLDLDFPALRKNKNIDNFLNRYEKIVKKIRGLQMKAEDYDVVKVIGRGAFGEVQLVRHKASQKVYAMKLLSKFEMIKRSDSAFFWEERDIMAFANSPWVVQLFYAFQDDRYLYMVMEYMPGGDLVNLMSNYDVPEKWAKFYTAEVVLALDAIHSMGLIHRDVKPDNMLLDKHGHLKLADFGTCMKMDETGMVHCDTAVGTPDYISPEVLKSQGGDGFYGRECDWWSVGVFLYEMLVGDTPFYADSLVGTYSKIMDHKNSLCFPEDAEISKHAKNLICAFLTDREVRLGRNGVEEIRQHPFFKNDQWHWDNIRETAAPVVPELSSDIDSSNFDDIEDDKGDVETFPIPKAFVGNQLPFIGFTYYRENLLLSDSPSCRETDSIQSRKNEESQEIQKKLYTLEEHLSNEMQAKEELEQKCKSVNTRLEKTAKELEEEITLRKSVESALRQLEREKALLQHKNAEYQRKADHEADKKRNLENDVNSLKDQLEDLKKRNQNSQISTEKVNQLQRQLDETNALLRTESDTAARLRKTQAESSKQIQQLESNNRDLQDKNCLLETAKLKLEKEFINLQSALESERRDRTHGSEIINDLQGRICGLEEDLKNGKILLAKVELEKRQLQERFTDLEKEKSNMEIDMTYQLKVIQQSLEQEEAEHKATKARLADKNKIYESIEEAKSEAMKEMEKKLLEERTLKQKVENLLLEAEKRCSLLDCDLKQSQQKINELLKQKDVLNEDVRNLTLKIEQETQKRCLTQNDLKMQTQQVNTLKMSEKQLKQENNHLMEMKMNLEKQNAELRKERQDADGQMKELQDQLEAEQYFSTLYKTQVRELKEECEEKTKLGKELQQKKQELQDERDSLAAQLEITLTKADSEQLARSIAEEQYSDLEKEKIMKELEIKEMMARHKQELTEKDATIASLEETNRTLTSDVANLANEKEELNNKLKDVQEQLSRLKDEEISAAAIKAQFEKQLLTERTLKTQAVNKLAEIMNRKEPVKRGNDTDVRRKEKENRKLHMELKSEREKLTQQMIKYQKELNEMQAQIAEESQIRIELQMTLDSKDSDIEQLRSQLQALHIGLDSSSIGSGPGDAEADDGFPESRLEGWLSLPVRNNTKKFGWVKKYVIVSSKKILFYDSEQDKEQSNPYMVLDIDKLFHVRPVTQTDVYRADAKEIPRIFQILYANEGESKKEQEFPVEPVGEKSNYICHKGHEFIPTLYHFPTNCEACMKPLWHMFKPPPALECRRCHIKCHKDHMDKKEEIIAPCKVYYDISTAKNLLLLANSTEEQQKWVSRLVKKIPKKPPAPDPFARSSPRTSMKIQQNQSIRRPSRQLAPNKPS
# Sequence of UniProt Q9UKM9 (Q9UKM9 whole entry, looked up): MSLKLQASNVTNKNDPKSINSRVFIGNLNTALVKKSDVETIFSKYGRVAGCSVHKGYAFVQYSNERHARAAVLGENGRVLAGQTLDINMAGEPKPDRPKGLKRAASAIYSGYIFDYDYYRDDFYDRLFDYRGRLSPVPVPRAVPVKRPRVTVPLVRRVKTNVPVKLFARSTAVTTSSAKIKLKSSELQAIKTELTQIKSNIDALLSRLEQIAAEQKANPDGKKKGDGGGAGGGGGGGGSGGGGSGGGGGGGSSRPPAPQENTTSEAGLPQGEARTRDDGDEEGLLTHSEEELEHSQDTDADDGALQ
# Sequence of UniProt Q92930 (Q92930 whole entry, looked up): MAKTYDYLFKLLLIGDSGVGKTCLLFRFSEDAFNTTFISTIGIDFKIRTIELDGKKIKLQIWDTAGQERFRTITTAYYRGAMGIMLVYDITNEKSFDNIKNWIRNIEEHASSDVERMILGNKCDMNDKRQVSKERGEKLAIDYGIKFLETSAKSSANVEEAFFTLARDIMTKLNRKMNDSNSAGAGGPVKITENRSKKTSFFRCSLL
# Sequence of UniProt Q8N0T1 (Q8N0T1 whole entry, looked up): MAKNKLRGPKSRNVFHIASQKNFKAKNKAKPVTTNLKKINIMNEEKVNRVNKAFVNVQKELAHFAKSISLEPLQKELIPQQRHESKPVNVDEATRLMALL
row,Target,log2 fold change
1,RNF167 (UniProt Q9H6Y7),-0.025
2,SESN2 (UniProt P58004),-0.049
3,SEC31A (UniProt O94979),-0.054
4,RBM27 (UniProt Q9P2N5),-0.063
5,RAVER1 (UniProt E9PAU2),-0.263
6,ROCK1 (UniProt Q13464),-0.079
7,SDCBP (UniProt O00560),-0.064
8,RMC1 (UniProt Q96DM3),-0.002
9,REL (UniProt Q04864),-0.093
10,RAB8B (UniProt Q92930),-0.047
11,RPS20 isoform 2 (UniProt P60866),0.046
12,RAC1 (UniProt P63000),0.27
13,SEC16A isoform 5 (UniProt O15027),-0.177
14,RPRD1B (UniProt Q9NQG5),-0.06
15,ROCK2 (UniProt O75116),-0.049
16,RALY (UniProt Q9UKM9),0.055
17,SETD3 (UniProt Q86TU7),-0.013
18,RBIS (UniProt Q8N0T1),0.083
19,RBM26 isoform 2 (UniProt Q5T8P6),-0.16

# Compound: CC(C)C1=C2N=C(C=C(N2N=C1)NCC3=CC=CC=C3)NCCCCCCN
# Experiment: as above
# Procedure, shortened: as §1
row,Target,log2 fold change
1,RPS12 (UniProt P25398),0.036
2,RUNX1 isoform 8 (UniProt Q01196),-0.184
3,RAB9A (UniProt P51151),-0.126
4,RPS9 (UniProt P46781),-0.025
5,SCG3 (UniProt Q8WXD2),0.203
6,RNPEP (UniProt Q9H4A4),-0.182
7,SCCPDH (UniProt Q8NBX0),0.038
8,RABGGTA (UniProt Q92696),0.049
9,RRAGB (UniProt Q5VZM2),-0.162
10,RPS21 (UniProt P63220),0.056
11,RPP25L (UniProt Q8N5L8),-0.293
12,SCAF11 (UniProt Q99590),0.134
13,RGS10 (UniProt O43665),-0.057
14,RPL38 (UniProt P63173),0
15,RNF167 (UniProt Q9H6Y7),-0.047
16,SESN2 (UniProt P58004),-0.407
17,SEC31A (UniProt O94979),-0.008

row,Target,log2 fold change
1,RBM27 (UniProt Q9P2N5),-0.479 (active)
2,RAVER1 (UniProt E9PAU2),-0.409
3,ROCK1 (UniProt Q13464),-0.026
4,SDCBP (UniProt O00560),-0.671 (active)
5,RMC1 (UniProt Q96DM3),-0.209
6,REL (UniProt Q04864),-0.074
7,RAB8B (UniProt Q92930),-0.002
8,RPS20 isoform 2 (UniProt P60866),-0.03
9,RAC1 (UniProt P63000),0.051
10,SEC16A isoform 5 (UniProt O15027),-0.282 (active)
11,RPRD1B (UniProt Q9NQG5),-0.018
12,ROCK2 (UniProt O75116),-0.138
13,RALY (UniProt Q9UKM9),-0.101
14,SETD3 (UniProt Q86TU7),0.027
15,RBIS (UniProt Q8N0T1),-0.001
16,RBM26 isoform 2 (UniProt Q5T8P6),-0.295

# Compound: CC(C)C[C@@H](C=O)NC(=O)[C@H](CC(C)C)NC(=O)[C@H](CC(C)C)NC(=O)OCc1ccccc1
# Experiment: as above
# Procedure, shortened: as §1
row,Target,log2 fold change
1,RPS12 (UniProt P25398),-0.024
2,RUNX1 isoform 8 (UniProt Q01196),0.082
3,RAB9A (UniProt P51151),-0.008
4,RPS9 (UniProt P46781),0
5,SCG3 (UniProt Q8WXD2),0.038
6,RNPEP (UniProt Q9H4A4),-0.021
7,SCCPDH (UniProt Q8NBX0),-0.032
8,RABGGTA (UniProt Q92696),-0.041
9,RRAGB (UniProt Q5VZM2),0.011
10,RPS21 (UniProt P63220),0.075
11,RPP25L (UniProt Q8N5L8),0.035
12,SCAF11 (UniProt Q99590),0.213
13,RGS10 (UniProt O43665),-0.004
14,RPL38 (UniProt P63173),0.124
15,RNF167 (UniProt Q9H6Y7),-0.009
16,SESN2 (UniProt P58004),0.055
17,SEC31A (UniProt O94979),0.033

row,Target,log2 fold change
1,RBM27 (UniProt Q9P2N5),0.042
2,RAVER1 (UniProt E9PAU2),-0.042
3,ROCK1 (UniProt Q13464),0.012
4,SDCBP (UniProt O00560),0.181
5,RMC1 (UniProt Q96DM3),0.011
6,REL (UniProt Q04864),0.062
7,RAB8B (UniProt Q92930),0.046
8,RPS20 isoform 2 (UniProt P60866),0.012
9,RAC1 (UniProt P63000),-0.026
10,SEC16A isoform 5 (UniProt O15027),0.046
11,RPRD1B (UniProt Q9NQG5),-0.028
12,ROCK2 (UniProt O75116),0.034
13,RALY (UniProt Q9UKM9),0.083
14,SETD3 (UniProt Q86TU7),-0.022
15,RBIS (UniProt Q8N0T1),0.281 (active)
16,RBM26 isoform 2 (UniProt Q5T8P6),0.024
